TGFb inhibitor = inhibitors of TGF-b signaling; HepG2 CAGA-GFP TGF-b/SMAD3 reporter, GFP fluorescence, 18 h; TGF-beta stimulated, 500 pg/mL final; Potency, µM (doses to about 46.1 µM), for the others: at the highest dose activity, negative = inhibition, hits mostly inhibitors; 410,000 tested, 1.2% active; also: potency is read from the fitted curve at half-maximal effect; % is scaled to controls: 0 for no effect and ±100 for the full control effect; nearly all actives have a fitted effect of over 65% in size
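Inhibition was scored as loss of TGF-beta-induced (500 pg/mL final, 18 hours, 37 degrees C) GFP in HEPG2 cells carrying a CAGA-GFP reporter, in DMEM with 1% FBS. Well GFP was summed per cell; Activity was normalised to unstimulated and stimulated DMSO wells, then concentration-response fitting.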
IL-1B inflam inh = inflammasome signaling inhibition, IL-1 beta readout | 360,000 tested, 4.7% active | THP-1 LPS/ATP IL-1B secretion, AlphaLISA, 16 h; stronger effect = lower value | AID 743279 | activity change, % at 57.5 µM; in the data active = activity change below about -50%; inconclusive = mostly about -30% to -49%; also: % is scaled to controls: 0 for no effect and ±100 for the full control effect
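THP-1 cells pretreated 1 hr with compounds (up to 57.5 uM final), then stimulated with LPS (250 ng/mL final) plus ATP (1.25 mM final); secreted IL-1B measured by AlphaLISA after 16 hr, decreased signal indicating inhibition.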
HepG2 tox = counter-screen for TGF-b inhibitors: cytotoxicity in HepG2 cells. HepG2 CAGA-GFP viability, ATP luminescence, 18 h. Potency, µM (top dose mostly 46.1 µM), for inactives: top-dose activity change, negative = cytotoxicity, most hits filed as cytotoxic. 410,000 tested, 0.76% active; also: potency is read from the fitted curve at half-maximal effect
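CellTiter-Glo luminescence gave cytotoxicity after 18 hours at 37 degrees C. The cells were HepG2 CAGA-GFP in 1% FBS DMEM, stimulated with 500 pg/mL TGF-beta after compound addition. %Activity was normalised to no-cell wells (complete cell-killing) and DMSO (no toxicity), and curves were fitted and classified.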
ASM inhibitor = inhibitors of human secretory acid sphingomyelinase; P17405; placental ASM, HMU-PC fluorogenic substrate, 60 min; Potency, µM (highest dose often 57.5 µM), for the others: top-dose activity change, negative = inhibition, hits mostly inhibitors; 340,000 tested, 0.006% active; AID 504937; also: potency is read from the fitted curve at half-maximal effect
Target sequence (P17405 47-631 limits assumed): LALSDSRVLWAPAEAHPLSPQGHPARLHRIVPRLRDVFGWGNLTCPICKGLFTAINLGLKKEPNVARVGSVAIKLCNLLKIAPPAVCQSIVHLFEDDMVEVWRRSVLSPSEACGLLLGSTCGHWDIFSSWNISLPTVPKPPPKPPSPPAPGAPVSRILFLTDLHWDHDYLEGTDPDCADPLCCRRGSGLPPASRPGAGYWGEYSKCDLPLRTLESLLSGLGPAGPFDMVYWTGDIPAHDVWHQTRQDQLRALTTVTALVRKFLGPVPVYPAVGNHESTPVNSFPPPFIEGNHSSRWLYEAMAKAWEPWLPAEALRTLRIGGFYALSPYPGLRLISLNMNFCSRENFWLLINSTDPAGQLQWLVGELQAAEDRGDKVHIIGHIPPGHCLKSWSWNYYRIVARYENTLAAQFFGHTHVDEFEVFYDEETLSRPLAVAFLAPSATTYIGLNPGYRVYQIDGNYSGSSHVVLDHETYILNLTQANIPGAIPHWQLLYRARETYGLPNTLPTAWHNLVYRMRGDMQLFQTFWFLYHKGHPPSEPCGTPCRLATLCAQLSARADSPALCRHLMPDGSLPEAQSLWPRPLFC
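Human placenta-derived ASM preincubated with compound 10 min at room temperature, then reacted with 9 uM (final) fluorogenic HMU-PC substrate for 60 min at 37 C. Stop solution raises pH to 10; fluorescence read at Ex 386/Em 447 nm.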
DT40 TDP1 no CPT = qHTS for Inhibitors of human tyrosyl-DNA phosphodiesterase 1 (TDP1): qHTS in cells in absence of CPT | DT40 Tdp1-/- hTDP1 cells, no CPT, ATP luminescence, 48 h | Potency, µM (doses to about 46.2 µM), for inactives: at the highest dose activity change, negative = growth inhibition, hits mostly inhibitors | 420,000 tested, 15% active; also: potency is read from the fitted curve at half-maximal effect; % is scaled to controls: 0 for no effect and ±100 for the full control effect; nearly all actives have a fitted effect of over 55% in size
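Readout: luminescence from CellTiter-Glo after 30 min in the dark at RT. Cells: DT40 Tdp1-/- with stable hTDP1, 400/well. Exposure: compounds alone, ≥48 hr, 37 °C.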
TDP1 cell CPT = DT40-hTDP1 cell growth loss with CPT. Potency, µM (doses to about 46.2 µM), for the others: at the highest dose activity change, negative = growth inhibition, most hits filed as inhibitors. chicken DT40 Tdp1-/-;hTDP1 cells + 20 nM CPT, ATP luminescence, 48 h. 420,000 tested, 12% active; also: potency is read from the fitted curve at half-maximal effect; % is scaled to controls: 0 for no effect and ±100 for the full control effect; nearly all actives have a fitted effect of over 55% in size
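Cell growth measured by CellTiter-Glo luminescence after a minimum 48 h, 37 C compound exposure with 20 nM CPT in Tdp1-knockout DT40 cells stably expressing hTDP1, seeded 400/well; qHTS titration format.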
* = called active by the depositor; i = inactive; ? = inconclusive; . = no result shown. An excerpt weighted towards active compounds, which were near 19% of everything screened. Unless noted, calls follow the shape of the dose curve; as a rule, active = well fitted curve in the direction sought with a large enough effect; inconclusive = small, poorly fitted or top-dose-only effect, or another doubt; inactive = no such curve, though single readings can be large; an effect the other way counts as inactive or inconclusive.

SMILES	TGFb inhibitor	IL-1B inflam inh	HepG2 tox	ASM inhibitor	DT40 TDP1 no CPT	TDP1 cell CPT
CCOC(=O)C(=CNc1ncccc1C)C(=O)OCC	-6%	-26	1%	-2%	-15%	-21%
Cc1noc(C)c1C(=O)Nc1cccc(S(=O)(=O)N2CCCCC2)c1	5%	21	1%	0%	-11%	?
O=C(NCCc1c[nH]c2ccccc12)c1ccco1	20%	3	10%	10%	-20%	-26%
BrC(=C\c1ccccc1)/C=N/N1CCN(c2ccccc2)CC1	?	-81*	-17%	2%	7.3µM*	1.2µM*
Clc1ccccc1CNc1ncnc2c1c(-c1ccccc1)cn2-c1ccccc1	1%	.	-14%	.	?	?
Cc1ccc(C(=O)CCS(=O)(=O)c2ccc(Cl)cc2)cc1	?	0	-65%	7%	2.9µM*	2.9µM*
CC(=O)Nc1ccc(N2C(=O)CC(Sc3nc(C)cc(C)n3)C2=O)cc1 (stereo not given)	3%	23	-1%	3%	7%	3%
COc1cc(OC)cc(-c2cc3nc(C)c(CCC(=O)Nc4ccc(F)c(Cl)c4)c(C)n3n2)c1	-1%	.	15%	.	16µM*	18µM*
COc1cc(OC)cc(C2=NC3(CCC(C)CC3)NC2=S)c1 (stereo not given)	-12%	-20	-2%	-9%	?	?
O=C(CN(Cc1ccccc1)C(=O)CNS(=O)(=O)c1ccc(Cl)cc1)NCC1CCCO1 (stereo not given)	?	0	-2%	2%	6%	-5%
CCOc1ccccc1NC(=O)CN(c1ccc(OC)cc1)S(=O)(=O)c1c(C)noc1C	?	41	0%	-10%	3.3µM*	2.9µM*
COc1ccc(Cl)cc1N(CC(=O)N(C)C)S(=O)(=O)c1ccc(C)c([N+](=O)[O-])c1	-8%	20	-4%	0%	21µM*	?
COCCCNC(=O)C[C@@H]1C[C@@]2(C(=O)OC)CCCCC=C2N(CCc2ccc(OC)c(OC)c2)C1=O	.	24	.	.	?	-15%
Cc1ccc(C(=O)NCCc2nc3ccccc3[nH]2)cc1[N+](=O)[O-]	38%	1	4%	6%	?	-3%
CCOc1cccc(C(=O)Nc2ccc(NC(=O)c3ccc(Br)cc3)cc2)c1	0%	.	-1%	.	-3%	-21%
Cc1ccc(OCC(=O)Nc2ccc(-c3nc4ccccc4o3)cc2)c(C)c1	-2%	.	10%	.	-14%	-18%
CSc1ccccc1-c1ccc2nccn2c1	17%	?	-1%	.	?	?
Cc1ccccc1S(=O)(=O)NC(=NCc1ccc(F)cc1)c1ccccc1	-13%	-14	-28%	0%	?	?
COc1ccccc1CNC(=O)c1cc2c(s1)-c1ccccc1OC2	-8%	.	-11%	.	?	?
Cc1[nH]nc(Nc2ccccc2)c1[N+](=O)[O-]	15%	-18	-15%	0%	-12%	-4%
Cc1cc(NCCCN2CCOCC2)n2nc(C)c(-c3ccccc3)c2n1	13%	-14	-16%	1%	16µM*	16µM*
CCN1CCN(C(c2ccccn2)c2c(NC(=O)c3ccccc3)sc(C)c2C)CC1 (stereo not given)	3%	?	-23%	3%	8.2µM*	8.2µM*
CS(=O)(=O)Cc1nc2ccccc2oc1=O	0%	10	0%	0%	6.5µM*	6.5µM*
COc1ccc(OC)c(/C=C/C(=O)Nc2cccc(S(=O)(=O)N3CCCC3)c2)c1	-15%	-19	6%	i	29µM*	23µM*
Cc1ccc(C)n1-c1ccc(C(=O)NCC2CCCO2)cc1 (stereo not given)	1%	?	-19%	-4%	13µM*	13µM*
SMILES	TGFb inhibitor	IL-1B inflam inh	HepG2 tox	ASM inhibitor	DT40 TDP1 no CPT	TDP1 cell CPT
Fc1ccc(-c2csc3[n+]2CCS3)cc1	6%	0	-11%	0%	-4%	-5%
COc1ccc(C2CC(=O)c3cc(-c4nc(-c5ccc(Cl)cc5)c(C)s4)c(=O)[nH]c3C2)cc1 (stereo not given)	7%	.	-13%	.	1.8µM*	?
CCN1CCCC1CN(Cc1cc2ccc(C)cc2[nH]c1=O)C(=S)Nc1ccc(OC)cc1 (stereo not given)	?	-106*	13µM*	-1%	5.2µM*	?
CCc1ccc(C(=O)COC(=O)C(Cc2ccccc2)NC(=O)C2CCC(C)CC2)cc1 (stereo not given)	8%	0	-3%	1%	-23%	1%
COc1cccc(NC(=O)CCC(=O)N2CC(C)Oc3ccc(C)cc32)c1 (stereo not given)	-1%	-24	-20%	1%	?	?
O=C(CSc1nc2c([nH]c3ccccc32)c(=O)n1-c1ccc(F)cc1)NCc1ccc(F)cc1	-7%	.	-15%	.	15µM*	?
O=C(Cc1ccc(OCCCc2ccccc2)cc1)NO	5%	.	-23%	.	14µM*	11µM*
CC(=O)N(C)c1cc([N+](=O)[O-])ccc1OCc1ccccc1	-6%	6	-16%	-3%	-22%	-9%
CCN(CC(=O)NCc1ccc(Cl)cc1)C(=O)CSCC(=O)Nc1ccc(OC)cc1	-15%	-3	-28%	-5%	-12%	-12%
Cc1ccc(CNc2ncnc3[nH]ncc23)o1	4%	.	6%	.	-7%	-1%
CC1=Nc2cc(C(=O)NCCc3ccc(Cl)cc3)ccc2Sc2c(C)ccc(C)c21	7.9µM*	.	-2%	.	.	.
O=C(NCc1cccnc1)c1ccc([N+](=O)[O-])o1	?	-67*	-56%	3%	?	?
CCOC(=O)c1cc2sccc2n1CC(=O)N1CCCc2ccccc21	-13%	-50*	-25%	-7%	?	?
Cc1cc(OCC(=O)N2CCc3ccccc3C2)c2c(-c3ccccc3)cc(=O)oc2c1	?	-26	-1%	-16%	?	23µM*
COCCN(C(=O)c1snc(C(N)=O)c1N)C(C(=O)NC1CCCCC1)c1ccc(N(C)C)cc1 (stereo not given)	1%	0	-9%	3%	15µM*	-26%
CCc1ccccc1NC(=O)Cn1c(=O)ccc2cc(S(=O)(=O)N3CCC(C)CC3)ccc21	?	.	-30%	.	?	?
O=C(NC(c1ccccc1)c1ccc2ccccc2n1)C1CCN(Cc2cccc(C(F)(F)F)c2)CC1 (stereo not given)	?	?	-26%	.	6.5µM*	7.3µM*

Source: PubChem BioAssay (National Center for Advancing Translational Sciences (NCATS))
